Potency and affinity values are given separately. The source made the active and inactive calls. Entries that show only a call come without a potency. How the calls were made is not given here.

For the experiment, the target named is KSHV LANA C-terminal domain (residues 932-1162) binding to LBS DNA (UniProt O40947). In words: inhibitors of C-LANA binding to LBS DNA, dose response, biochemical, fluorescence polarization, cherry-picked samples (AID 504725).

As for `O=C(O)CN1C(=O)/C(=C\c2cc(Br)ccc2OCc2ccc([N+](=O)[O-])cc2)SC1=S`, the molecule was called inactive.
Then `CCN(c1ccc(C)cc1C)S(=O)(=O)c1nnc(NC(=O)c2ccco2)s1`, with “inactive”.
`CCOc1ccc(Nc2ccc(N)c(S(=O)(=O)O)c2)cc1`: the call was inactive.
On to `O=C1CN=C(Nc2ccccc2Cl)N1Cc1ccc2c(c1)OCO2`, for which the result was inactive.
Consider `O=S(=O)(NCc1cccnc1)c1ccc(Cl)s1`, for which the molecule was classed as inactive.
For `COc1ccc2[nH]c3c(C)c4cc[n+](C)cc4c(C)c3c2c1`, the call was inactive.
For the molecule `N#CCCN(CCC#N)C(=O)C1c2ccccc2Oc2ccccc21`, the molecule was called inactive.
As to `O=C(CSc1cccc2cccnc12)N/N=C/c1ccc(O)cc1`, the molecule was called inactive.
On to `O=C(OCC(=O)N1N=C(c2ccc(Cl)cc2)CC1c1ccco1)c1cccnc1` (stereo not drawn), for which the molecule was classed as inactive.
As for `COc1ccc(NC(=O)Cc2nnc(SCC(=O)Nc3nccs3)n2C)cc1`, the outcome was inactive.
Turning to `CN1CCN(CCCNC(=O)c2cc3c(-c4ccc(Cl)cc4)nn(C)c3s2)CC1`, the call was inactive.
`CC1=[N+](C)N(c2ccccc2)C(=O)C1N=C/C=C/c1ccccc1` (stereo not drawn): the molecule was classed as inactive.
As for `CC(/C=C1\SC(=S)N(CCCC(=O)Nc2ccc(C(=O)O)cc2)C1=O)=C\c1ccccc1`, the entry is “inactive”; as for `COc1ccc(-c2cc(C(=O)N(C)CCc3ccc(OC)c(OC)c3)c3ccccc3n2)cc1`, “inactive”.
As for `CCc1sc(C(=O)NNC(=O)CNC(=O)c2ccccc2F)cc1C`, the call was inactive.
Consider `CCCCN(C(=O)CSc1nnc(-c2ccc(Cl)cc2)o1)c1c(N)n(CC(C)C)c(=O)[nH]c1=O`, for which the result was inactive.
For `CCN(CC)C(=S)SC1CCCCN(C(=O)c2ccccc2)C1=O` (stereo not drawn), the molecule was classed as inactive.
With `O=C(O)/C(=C\c1cccs1)Sc1nnc(-c2ccc(F)cc2)o1`, the outcome was inactive.
As to `CCOC(=O)N1CCN(C(=S)NC(=O)c2cccc(OC)c2)CC1`, the call was inactive.
On to `CC(C)=C1C2C=CC1C(C(=O)Nc1cc(C)ccc1C)C2C(=O)O` (stereo not drawn), for which the molecule was classed as inactive.
For `COc1ccc(-c2cc(C(F)(F)F)n3ncc(C(=O)N4CCCCC4c4cccnc4)c3n2)cc1` (stereo not drawn), the call was inactive.
Consider `CC(C)[C@H](NC(=O)c1ccccc1F)C(=O)NC1CCCCCCC1`, for which the molecule was classed as inactive.
`COc1ccc(CCNC(=O)CNC(=O)Cn2ccc3ccccc3c2=O)cc1OC`: the result was inactive.
Then `O=c1cc(-c2ccc(O)c(O)c2)oc2cc(O[C@@H]3O[C@H](CO)[C@@H](O)[C@H](O)[C@H]3O)cc(O)c12`, with “inactive”; and `Nc1ccc(-c2nc3ccc(C(=O)O)cc3s2)cc1`, with “inactive”; and `CCN(CC(=O)NCc1cccs1)C(=O)c1ccc(S(=O)(=O)Nc2ccccc2C)cc1`, with “inactive”.
Consider `O=C(/C=N/NC(=O)c1ccc(Cl)cc1Cl)c1ccccc1`, for which the result was inactive.
Then `Cc1cc(C)nc(SCC(=O)N/N=C/c2cc(C)n(-c3ccccc3C)c2C)n1`, with “inactive”; and `CCCOc1ccc(C=Nc2ccc(OC)c(S(=O)(=O)N3CCOCC3)c2)c(O)c1`, with “inactive”.
As to `Nc1ccccc1C(=O)N1O[C@@H]2C=C[C@H]1CC2`, the molecule was classed as inactive.
As for `O=C(c1cccc(S(=O)(=O)NCc2ccccc2)c1)N1CCN(c2ccccc2Cl)CC1`, the entry is “inactive”; as for `COc1cccc(NC(=O)CN(C)C(=O)c2cc3ccccc3cc2OC)c1`, “inactive”; as for `CCNc1nc(NC(C)C)nc(NS(=O)(=O)c2ccc(N)cc2)n1`, “inactive”.
Then `NNc1nc2sc3c(c2c(=O)n1C1CCCCC1)CCN(Cc1ccccc1)C3`, with “inactive”; and `NNc1nc(-c2ccccc2)cs1`, with “inactive”; and `O=C(O)/C=C/C(=O)Nc1ccc(Cc2ccc(NC(=O)/C=C/C(=O)O)cc2)cc1`, with “inactive”.
Take `Cc1cccc(N(Cc2ccccc2)C(=O)C2CCN(C(=O)c3ccccc3C)CC2)c1`: the outcome was inactive.
On to `Cc1c(NC(=O)CCC2CCCCC2)cc(C(=O)N2CCOCC2)cc1[N+](=O)[O-]`, for which the result was inactive.
Turning to `Cc1c(C)n(CCC(=O)O)c2ccccc12`, the call was inactive.
Consider `CCOc1ccc(S(=O)(=O)N(C)c2ccc(OCC(=O)NC3=NCCS3)cc2)cc1`, for which the call was inactive.
As for `CCOCCCn1c(SCC(=O)NC(C)(C)C)nc2ccccc2c1=O`, the entry is “inactive”.
As for `COc1ccc(C(=O)OCC(=O)NC2CC2)cc1S(=O)(=O)Nc1ccc(C)cc1`, the entry is “inactive”.
Take `O=C(Nc1ccc2c(c1)OCO2)N1CCCc2ccccc21`: the outcome was inactive.
`CCOC(=O)C1(Cc2cccc(F)c2)CCN(Cc2c(C)nn(CC)c2C)CC1`: the call was inactive.
On to `CC(=O)N/C(=N\OCc1ccc(Br)cc1)c1nonc1NC(C)=O`, for which the outcome was inactive.
On to `CC(C)c1ccc(CNc2ccc([N+](=O)[O-])cn2)cc1`, for which the outcome was inactive.
As to `S=c1c2c(nc3nc[nH]n13)CCC2`, the call was inactive.
Then `O=C(Nc1cc(Cl)ccc1-n1cncn1)c1cccs1`, with “inactive”.
